Screening data: PubChem, The Scripps Research Institute Molecular Screening Center
Only some compounds are listed: those with a hit (about 0.86% of all), similar ones and a draw of the others.
NOD2 RIPK2 PPI: inhibitors of human NOD2-RIPK2 interaction. O43353. CHO BLA complementation NOD2-RIPK2, CCF4 ratio. inhibition, % at 4.98 µM. actives 0.38% (n = 360,000). AID 624267; in the data active = inhibition above about 21%;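 note: 0% = vehicle only and 100% = reference blocker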
TLR9-MyD88 inh: blocks human TLR9 binding to MyD88; Q9NR96+Q99836; CHO BLA complementation TLR9-MyD88, CCF4 FRET ratio; actives 0.21% (n = 340,000); AID 504734; inhibition, % at 4.98 µM;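 active = inhibition above the mean over all tested compounds plus 3 SD, cut at about 21% in these data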;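 note: 0% = DMSO only wells and 100% = clavulanate BLA inhibitor control wells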
TLR4 MyD88 comp: inhibitors of human TLR4-MyD88 binding; HeLa CL3-4 TLR4/MyD88 BLA complementation, FRET ratio; inhibition, % at 8.4 µM; actives 0.18% (n = 200,000); AID 861; in the data active = inhibition above about 25%;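 note: 0% = vehicle and 100% = reference inhibitor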
IDE cell inh: inhibitors of human insulin-degrading enzyme in cells. P14735. AID 434962. HEK cells, FAbetaB cleavage, fluorescence polarization. inhibition, % at 5.59 µM. actives 0.41% (n = 320,000);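 active = percent inhibition above the average of all tested compounds plus 3 SD, set per screening campaign, cut at about 16% in these data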;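 note: IDE supplied by intact live HEK cells; FP after avidin binding of uncleaved biotin substrate so inhibition keeps polarization high; 0% = DMSO wells and 100% = 60 µM reference IDE inhibitor Ii1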
Target sequence (P14735 whole entry, looked up): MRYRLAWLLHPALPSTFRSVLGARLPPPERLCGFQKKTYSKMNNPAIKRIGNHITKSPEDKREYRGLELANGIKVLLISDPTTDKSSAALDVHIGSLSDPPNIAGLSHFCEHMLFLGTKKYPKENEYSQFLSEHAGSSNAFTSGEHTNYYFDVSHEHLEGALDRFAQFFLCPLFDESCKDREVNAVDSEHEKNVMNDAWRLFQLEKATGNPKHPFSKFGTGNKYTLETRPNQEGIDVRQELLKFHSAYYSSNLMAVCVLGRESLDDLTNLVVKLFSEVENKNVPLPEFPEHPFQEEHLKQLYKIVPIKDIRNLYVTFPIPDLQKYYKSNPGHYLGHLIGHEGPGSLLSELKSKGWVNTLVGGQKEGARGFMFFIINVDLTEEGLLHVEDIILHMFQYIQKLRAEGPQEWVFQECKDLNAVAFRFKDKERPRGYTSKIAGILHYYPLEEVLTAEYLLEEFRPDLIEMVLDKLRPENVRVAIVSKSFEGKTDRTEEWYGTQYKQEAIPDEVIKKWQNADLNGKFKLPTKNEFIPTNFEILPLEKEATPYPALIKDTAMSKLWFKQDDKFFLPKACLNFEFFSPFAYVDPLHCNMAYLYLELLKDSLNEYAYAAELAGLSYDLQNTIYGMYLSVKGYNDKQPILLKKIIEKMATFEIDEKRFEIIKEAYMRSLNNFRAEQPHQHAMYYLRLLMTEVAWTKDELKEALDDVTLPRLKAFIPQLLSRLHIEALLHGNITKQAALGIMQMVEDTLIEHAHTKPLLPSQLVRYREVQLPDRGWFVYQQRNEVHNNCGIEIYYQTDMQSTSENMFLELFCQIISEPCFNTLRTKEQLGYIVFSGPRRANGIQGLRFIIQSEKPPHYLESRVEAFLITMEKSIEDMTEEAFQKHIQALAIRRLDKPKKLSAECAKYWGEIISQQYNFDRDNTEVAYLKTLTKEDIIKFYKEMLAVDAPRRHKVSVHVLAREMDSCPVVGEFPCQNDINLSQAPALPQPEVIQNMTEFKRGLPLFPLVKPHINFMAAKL
IDE act: activators of human insulin-degrading enzyme in cells. AID 493087. P14735. activation, % at 5.96 µM. actives 0.073% (n = 340,000). HEK cells, FAbeta-B cleavage, fluorescence polarization; 0% vehicle, 100% cell-free pure enzyme wells;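 active = activation above the mean of all tested compounds plus 3 SD, set per screening campaign, cut at about 17% in these data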
IDE cell inh cf: cellular human IDE inhibition, confirmation. HEK cells, FAbetaB cleavage, fluorescence polarization. AID 435028. inhibition, % at 5.59 µM. actives 51% (n = 1,200). shares compounds with IDE cell inh;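 active = mean inhibition across triplicate wells above the cutoff set by the earlier primary insulin-degrading enzyme screen, cut at about 16% in these data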;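 note: 0% = DMSO wells and 100% = 60 µM reference IDE inhibitor Ii1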
HEK cytotox: kills HEK cells in IDE inhibitor counter-screen | shares compounds with IDE cell inh | HEK293 cytotoxicity, ATP luminescence | inhibition, % at 5.59 µM | actives 28% (n = 1,200); in the data active = inhibition above about 22%;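 note: 0% = vehicle wells and 100% = reference cytotoxic drug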
The depositor's hits bear a star; · = no result given.

SMILES	NOD2 RIPK2 PPI	TLR9-MyD88 inh	TLR4 MyD88 comp	IDE cell inh	IDE act	IDE cell inh cf	HEK cytotox
N#CCc1nc2ccc(S(=O)(=O)N3CCOCC3)cc2s1	-3.2	3.6	·	45.6*	-8.1	9.2	9.6
CC(=O)NN1C(=O)/C(=C\c2ccc(O)cc2)SC1=S	3.7	1.1	4.0	36.5*	-73.3	89.3*	7.7
COc1ccc(OC)c(S(=O)(=O)N(C)CC(=O)N2CCN(c3cccc(Cl)c3)CC2)c1	9.0	0.3	-5.3	-2.3	2.9	·	·
O=C(O)CSCC(=O)N1CCN(c2ccnc3cc(Cl)ccc23)CC1	-9.3	-6.0	·	29.8*	-14.5	5.6	6.3
O=c1cc(-c2ccccc2)[nH]n1-c1ccccc1	-6.4	-4.3	·	·	4.7	·	·
CN(C(=O)COC(=O)CCc1nc2ccccc2c(=O)[nH]1)C1CCS(=O)(=O)C1 (stereo not drawn)	-1.8	5.7	-2.2	0.4	-0.8	·	·
CCOc1cc(/C=C2\SC(=S)N(Nc3ccccc3)C2=O)ccc1O	2.8	13.8	4.8	53.2*	-77.7	128.1*	7.4
O=C1OCCN1C(=O)[C@H]1[C@H](c2ccc(Cl)cc2)C(c2ccccc2)=NN1c1ccc(Br)cc1	13.7	-8.7	·	·	2.7	·	·
CSc1sc(-c2ccnc(=S)[nH]2)c(-c2ccccc2)c1C#N	-7.9	·	·	-2.9	·	·	·
Cc1ccc(-n2sc3ccccc3c2=O)cc1S(=O)(=O)N1CCCCC1	17.6	6.2	1.4	82.9*	-30.2	25.4*	20.5
O=C(CN1C(=O)CNC1=O)Nc1ccc(Cl)cc1	-1.7	-3.6	·	-3.4	-0.2	·	·
CCCOC(=O)c1ccc(Oc2coc3c(CN(CC)CC)c(O)ccc3c2=O)cc1	7.9	1.3	-2.9	20.3*	-8.9	5.5	10.7
CN(C)C=NC(=O)/C(C#N)=C/c1ccccc1	2.1	-5.8	3.9	0.2	4.4	·	·
Cc1cc(C)nc(SCC(=O)Nc2nonc2N)n1	-7.5	-13.4	10.6	4.1	1.2	·	·
O=C1/C(=C\c2c(NCCOCCO)nc3ccccn3c2=O)SC(=S)N1Cc1ccco1	2.9	5.6	·	98.5*	-69.4	79.8*	15.3
COc1ccc([C@@H]2C[C@H]3CN(c4ccccc4)C(=O)[C@]34CCCN24)c(OC)c1OC	-7.8	0.5	7.3	21.8*	-12.6	7.7	13.7
O=C(CC1Sc2ccccc2NC1=O)Nc1cccc(-c2nnc3n2CCCCC3)c1 (stereo not drawn)	-1.5	8.0	-1.8	16.5*	-14.5	8.8	6.2
Cc1cccc(Cl)c1NC(=O)N1CCN(c2ccnc3cc(Cl)ccc23)CC1	3.4	3.2	·	23.8*	-23.7	11.2	21.2
CCOc1cc(/C=C2\SC(N)=NC2=O)ccc1O	-6.5	4.4	·	7.8	-0.1	·	·
O=C(COc1ccccc1)OCC(=O)c1c[nH]c2ccccc12	3.6	11.1	·	1.5	2.7	·	·
CCCCNC(=O)N1CCN(c2ccnc3cc(Cl)ccc23)CC1	-14.3	-5.9	·	18.5*	-17.9	10.9	17.8
Cc1cccc(C(=O)Nc2ccc(C(=O)/C=C/c3cccnc3)cc2)c1	5.7	6.2	13.2	19.8*	-36.8	10.4	71.2*
O=C(Cc1ccccc1)Nn1c(O)c(/C=C2\C=Nc3ccccc32)sc1=S	5.0	17.8	0.6	61.8*	-63.4	43.4*	10.9
C[n+]1c(/C=C/c2ccc(O)cc2)ccc2ccccc21	8.9	-2.9	·	1.9	-2.3	·	·
Cc1cc(OC(=O)c2ccccc2Br)c([N+](=O)[O-])c(=O)[nH]1	-9.8	8.5	·	6.0	8.0	·	·
SMILES	NOD2 RIPK2 PPI	TLR9-MyD88 inh	TLR4 MyD88 comp	IDE cell inh	IDE act	IDE cell inh cf	HEK cytotox
CCOC(=O)c1nn(-c2ccccc2C)c(=O)c(C#N)c1C	-4.9	-0.8	0.1	1.4	6.4	·	·
Cc1cc(S(=O)(=O)N2CCCC2)ccc1OCC(=O)NCc1ccco1	0.8	4.4	-8.8	7.7	-0.3	·	·
CC(C)c1cc(=O)oc2c3c4c(cc12)CCCN4CCC3	7.3	0.6	6.5	1.8	0.8	·	·
CCOC(=O)C1=CC[C@@H](c2cccc(C)c2)N(S(=O)(=O)c2ccc(C)cc2)[C@H]1C(=O)OCC	3.6	-4.0	·	16.3*	-3.7	13.0	12.2
O=C(c1ccco1)n1nc(-c2ccccc2)nc1NCc1ccco1	-2.9	-6.6	-6.1	4.2	2.2	·	·
CCSC1=NSC2=NC(=O)/C(=C\c3coc4ccccc4c3=O)C(=N)N12	14.0	8.4	7.9	54.6*	-65.0	50.7*	5.9
COc1cc(/C=C2\SC(=S)N(C(Cc3ccccc3)C(=O)O)C2=O)ccc1O (stereo not drawn)	2.9	3.9	·	46.5*	-58.3	108.5*	5.8
Cc1ccc(/C=C/c2ccc(N(C)C)cc2)[n+](C)c1	10.7	-6.3	·	18.3*	-10.4	25.2*	90.7*
CCCCCCc1cc2cc(-c3nnc(-c4ccccc4O)o3)c(=O)oc2cc1O	-2.9	1.9	-4.7	37.8*	-70.2	117.7*	8.0
Cc1cccc(Nc2nc(N)c(C#N)c(CC#N)c2C#N)c1	-2.6	-3.2	-11.9	25.8*	-7.4	18.9*	12.7
O=c1c2ccccc2sn1-c1ccc(S(=O)(=O)N2CCCC2)cc1	1.6	-3.0	-9.8	38.0*	-49.8	12.5	21.8
COc1cc(/C=C2\SC(=S)N(NC(=O)c3cccnc3)C2=O)ccc1O	11.4	8.5	·	114.3*	-130.1	158.5*	8.7
O=S(=O)(c1cc(Cl)ccc1Cl)N1CCc2ccccc21	-12.6	-1.4	·	4.1	-1.0	·	·
O=C(O)Cc1sc(NC2CCCCC2)nc1-c1ccc(Cl)cc1	-0.1	4.7	·	20.0*	7.6	-2.8	10.6
Cc1ccc(Cc2nc3ccccc3n2C(CCc2ccccc2)c2nc3ccccc3[nH]2)cc1 (stereo not drawn)	-5.0	·	·	·	·	·	·
CC(=O)COc1ccc2cc(-c3ccccc3)c(=O)oc2c1	2.2	-3.9	·	-3.3	-2.2	·	·
CC(=O)Nc1ccccc1C(=O)C(=O)Nc1ccccc1	-5.9	-1.6	12.6	2.4	9.2	·	·
C#CCOCCOCCOCCNc1nc(N2CCN(C(=O)[C@H]([C@@H](C)CC)n3cc(CCCCN)nn3)CC2)nc(N2CCN(C(=O)[C@H](C)n3cc(CCC(=O)O)nn3)CC2)n1	-6.9	-2.8	-1.4	2.1	-0.8	·	·
CC1Sc2ccc(S(=O)(=O)NCCc3ccccc3)cc2NC1=O (stereo not drawn)	-1.7	1.5	·	-1.7	4.6	·	·
CCN(CC)c1ccc(/C=N/NC(=O)c2cccc(S(=O)(=O)Nc3ccccc3OC)c2)c(O)c1	21.2*	21.4*	7.4	33.2*	-21.2	34.5*	99.8*
CCOc1cc(/C=C2\SC(=S)N(NS(=O)(=O)c3ccccc3)C2=O)ccc1O	-3.7	1.9	·	39.2*	-36.3	109.4*	3.2
COc1cccc(/C=C2\SC(=S)N(NC(=O)c3ccncc3)C2=O)c1	-1.1	-0.7	7.6	2.7	3.4	·	·
NCc1csc(Nc2ncccn2)n1	0.0	·	·	·	·	·	·
